Bfl-1 A1 inh: inhibitors of the anti-apoptotic protein A1, read as caspase activation; MEF A1-2A-BIM cells, Caspase-Glo 3/7 luminescence, 3 h; percent of clofoctol response, vehicle zero; caspase activation, % (concentration not given with the values); 330,000 tested, 0.066% active; AID 2462;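 active = over half of replicate activation scores above 10%, or exactly half above 10 with the replicate mean above 10; inconclusive = replicate mean below 10 yet half the replicates above 10; inactive = over half of replicates below 10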
Mdm2-MdmX inh: human Mdm2/MdmX binding inhibition | SaOS-2 split-luciferase Mdm2/MdmX complementation, luminescence | 330,000 tested, 3% active | O15151+Q00987 | inhibition, % at 8 µM;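 active = inhibition of at least 50% at 8 µM in the primary screen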
Beta apoptosis: beta cell apoptosis inhibition; 300,000 tested, 0.8% active; INS-1E cytokine-induced death, ATP luminescence, 48 h; percent of positive-control rescue, neutral wells zero; AID 435005; protection from apoptosis, % (test concentration not listed);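 active = Every replicate reaches about 75%, or at least half do and their mean reaches it too, limit read from the data; inconclusive = At least half of replicates reach the limit but their mean does not; inactive = Under half of replicates reach the limit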;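 also: 0% = cytokine-treated negative control wells and 100% = positive control rescue; higher means more ATP so stronger rescue from cytokine killing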
aSyn UTR inh: MLPCN primary screen, SNCA 5' untranslated region. alpha-synuclein 5'UTR reporter, inhibitor activity. inhibition, % (tested at 7.5 µM). 300,000 tested, 0.82% active. AID 1813; in the data active = inhibition above about 60%; inconclusive = no clear call, values can overlap the other calls;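 also: H4 neuroglioblastoma cells stably carrying SNCA 5'UTR luciferase fusion; 0% = DMSO wells and 100% = positive control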
CSC inhib: blocks cancer stem cells. inhibition, % at 7.5 µM. AID 2717. cancer stem cell-like cells viability, luminescence. 300,000 tested, 1.1% active; in the data active = inhibition above about 75%; inconclusive = no clear call, values can overlap the other calls; tested in HMLE shEcad cells
Numbers without * were called inactive. Shown are actives, neighbours in structure and some others; about 4.1% of the full set was active somewhere.

Screening Cc1ccc2c(c1)N(C(=O)CCC(=O)N1CCC3(CC1)OCCO3)CCO2 returned Bfl-1 A1 inh 0, Mdm2-MdmX inh -3, Beta apoptosis -6, aSyn UTR inh 14 and CSC inhib -4.
For Cc1ccc(N2C(=O)NC(=O)/C(=C\C=C\c3ccco3)C2=O)cc1 the results were Bfl-1 A1 inh 3, Mdm2-MdmX inh 1, Beta apoptosis 40, aSyn UTR inh -92 and CSC inhib 79*.
Screening O=C1C(=O)c2cccc3cccc1c23 returned Bfl-1 A1 inh 0, Mdm2-MdmX inh 33, Beta apoptosis -10, aSyn UTR inh -1 and CSC inhib 37.
CCCCCCn1c(O)c(C=NC2CCCCC2N)c(=O)[nH]c1=O (stereo not given) was read as Bfl-1 A1 inh 0, Mdm2-MdmX inh -15, Beta apoptosis -5, aSyn UTR inh 39 and CSC inhib 83*.
For C[C@]12CC[C@H]3C(CCC4(O)CC(O)CC[C@]34C=O)C1=CC[C@H]2c1ccc(=O)oc1 (stereo not given in full) the results were Bfl-1 A1 inh 1, Mdm2-MdmX inh 33, Beta apoptosis -6, aSyn UTR inh 82* and CSC inhib 78*.
Screening COC(=O)c1c2[n+](cc3cc(OC)c(OC)cc13)CCc1cc(OC)c(OC)cc1-2 returned Bfl-1 A1 inh 0, Mdm2-MdmX inh 15, Beta apoptosis 13, aSyn UTR inh -12 and CSC inhib 2.
`C=CCN(CC=C)Cc1c[nH]c2ccccc12` gave Bfl-1 A1 inh 1, Mdm2-MdmX inh 12, Beta apoptosis 107*, aSyn UTR inh -38 and CSC inhib -13.
Screening N[C@@H]1CCCC[C@H]1N.O=C(O)C(=O)O.[Pt] returned Bfl-1 A1 inh 1, Mdm2-MdmX inh 0, Beta apoptosis 87*, aSyn UTR inh 28 and CSC inhib 12.
For CCCC/C(C)=C/[C@@H](NP(=O)(c1ccccc1)c1ccccc1)c1ccccc1 the results were Bfl-1 A1 inh 0, Mdm2-MdmX inh 36, Beta apoptosis 4, aSyn UTR inh 12 and CSC inhib 114*.
`Cc1c(CCN)ccc2c1[nH]c1ccccc12` gave Bfl-1 A1 inh 0, Mdm2-MdmX inh -39, Beta apoptosis -2, aSyn UTR inh -26 and CSC inhib 18.
Cc1ccc(N2C(=O)NC(=O)/C(=C\C=C\c3ccco3)C2=O)cc1C was read as Bfl-1 A1 inh 3, Beta apoptosis 97*, aSyn UTR inh -47 and CSC inhib 53.
O=C1NC(=O)N(c2ccccc2)C(=O)/C1=C/C=C/c1ccco1 was read as Bfl-1 A1 inh 1, Mdm2-MdmX inh -7, Beta apoptosis -3, aSyn UTR inh -136 and CSC inhib 88*.
For N#Cc1ccc(NC(=O)CN2C(=O)NC3(CCCCCCC3)C2=O)cc1Cl the results were Bfl-1 A1 inh 0, Mdm2-MdmX inh -7, Beta apoptosis 0 and CSC inhib 31.
COC(=O)C1=C(c2cccc(OCc3ccccc3)c2)C[C@@H]2CC[C@H]1N2C(=O)NCc1ccccc1OC was read as Bfl-1 A1 inh -1, Mdm2-MdmX inh 10, Beta apoptosis 2 and CSC inhib 33.
`Cc1cc(NC(=O)CCl)no1` gave Bfl-1 A1 inh 1, Mdm2-MdmX inh 20, Beta apoptosis -1, aSyn UTR inh -99 and CSC inhib -1.
`O=C(Nc1ccc(OC(=O)N2CCCCC2)cc1)N1CCOCC1` gave Bfl-1 A1 inh 1, Mdm2-MdmX inh 2, Beta apoptosis -10, aSyn UTR inh 89* and CSC inhib -18.
`CCOP(=O)(/C=C(\Cl)c1ccccc1)C(O)c1ccc(F)cc1` (stereo not given) gave Bfl-1 A1 inh 0, Mdm2-MdmX inh 20, Beta apoptosis -6, aSyn UTR inh 9 and CSC inhib -6.
`O=C(COC(=O)c1cccc(O)c1)Nc1ccc(Cl)cc1C(=O)c1ccccc1` gave Bfl-1 A1 inh 1, Mdm2-MdmX inh 9, Beta apoptosis 0, aSyn UTR inh 4 and CSC inhib 0.
`C[n+]1c2ccccc2nc2ccc(NCCO)cc21` gave Bfl-1 A1 inh -1, Mdm2-MdmX inh 5, Beta apoptosis 22, aSyn UTR inh -24 and CSC inhib 17.
Screening CC(C)(C)c1ccc(CSc2cnn(C(C)(C)C)c(=O)c2Cl)cc1 returned Bfl-1 A1 inh -1, Mdm2-MdmX inh 13, Beta apoptosis 110*, aSyn UTR inh 101* and CSC inhib 33.

Screening data (PubChem)
